For 14 compounds, growth results are on record in PubChem BioAssay (NCI).

About 83,000 compounds went through this panel and 20% of them were active in at least one assay; those are over-represented in the sample as a whole.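 How to read the values: 0–100, growth inhibition (40 = 60% inhibited); 0, no net growth; -100 to 0, cell death (-40 = 40% of starting cells died; -100 = all dead).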 Unmarked numbers belong to inactive results. Activity calls are given as the source filed them. The calls were made as follows: active = growth percent below 10; inactive = the rest.

Among the test systems are NCI-H23 lung; NCI-H226 lung; NCI-H322M lung; HOP-62 NSCLC; HOP-92 NSCLC; NCI-H522 lung; A549/ATCC NSCLC; 786-0 renal; COLO 205 colon.
What all share (assay): NCI-60 one-dose screen, 48 h (100 = growth as untreated, 0 = no growth, -100 = all killed)
Holding throughout (details): 10 µM unless noted

As for `COc1ccc(O)c(-c2cc(-c3ccccc3)c(C#N)c(=O)[nH]2)c1`, the growth in the experiment on NCI-H23 lung was 84.1%; in the experiment with NCI-H226 lung, 88.5%; with NCI-H322M lung, 96.4%; in the experiment on HOP-62 NSCLC it was 85.5%; in the experiment on HOP-92 NSCLC, 61.5%; in the experiment with NCI-H522 lung it was 65.6%. Besides, the growth in the experiment on A549/ATCC NSCLC is 84.1%; with 786-0 renal, 85.4%.

For `O=C1NC(=S)S/C1=C\N1N=C(c2ccc(Cl)cc2)CC1c1ccc(F)cc1` (configuration not stated), the growth is 91.3% in the experiment with NCI-H23 lung; 83.9% in the experiment with NCI-H226 lung; 99.1% with NCI-H322M lung; 103% in the experiment on HOP-62 NSCLC; 104% in the experiment on HOP-92 NSCLC; 76.1% with NCI-H522 lung. The figures for the growth in the experiment with A549/ATCC NSCLC and with 786-0 renal were 84.1% and 94%, respectively.

With `Cc1cnc(Nc2ccc(N3CCN(C)CC3)cc2)nc1Nc1ccc(Cl)c(NS(=O)(=O)C(C)(C)C)c1`, the growth in the experiment with NCI-H23 lung is 18.9%; in the experiment with NCI-H226 lung, 7.11% (active); with NCI-H322M lung, 37.2%; with HOP-62 NSCLC, 14.1%; in the experiment on HOP-92 NSCLC it was -27.8% (active); in the experiment on NCI-H522 lung, -28.8% (active). Besides, the figures for the growth in the experiment with A549/ATCC NSCLC and in the experiment on 786-0 renal were -26.1% (active) and -30.4% (active), respectively.

Regarding `O=S(=O)(NCCNc1cc(-c2c(-c3cccc(O)c3)nc3sccn23)ccn1)c1ccc(Cl)cc1`, the growth in the experiment on NCI-H23 lung was 79.1%; in the experiment with NCI-H226 lung, 62.4%; with NCI-H322M lung, 86%; with HOP-62 NSCLC, 103%; with HOP-92 NSCLC, 74.7%; in the experiment on NCI-H522 lung it was 66.1%. In addition, the growth in the experiment on A549/ATCC NSCLC is 57.6%; with 786-0 renal, 62.1%.

As for `O=C(/C=C/C12c3ccccc3C(c3ccccc31)C1C(=O)NC(=O)C12)c1ccccc1` (configuration not stated), the growth in the experiment on NCI-H23 lung was 6.51% (active); with NCI-H226 lung, 11%; in the experiment with NCI-H322M lung, 17.6%; in the experiment with HOP-62 NSCLC, 34.8%; in the experiment with HOP-92 NSCLC, 3.17% (active); in the experiment with NCI-H522 lung, 39.1%. The growth is 26.3% in the experiment with A549/ATCC NSCLC and 27.1% in the experiment with 786-0 renal.

As for `Cc1c(C(N)=O)sc2nc(C)n(/N=c3\scc(-c4ccccc4)n3Cc3ccccc3)c(=O)c12`, the growth with NCI-H23 lung was 20.5%; in the experiment with NCI-H226 lung, 30.9%; in the experiment with NCI-H322M lung, 35.4%; in the experiment on HOP-62 NSCLC, 24.2%; in the experiment on HOP-92 NSCLC, -19.1% (active); in the experiment on NCI-H522 lung, 24.9%. For the same compound, the growth in the experiment with A549/ATCC NSCLC was 0% (active); in the experiment with 786-0 renal, 50.7%.

For the compound `O=C(O)CC1Sc2ccccc2NC1=O` (configuration not stated), the growth in the experiment with NCI-H23 lung was 89.1%; in the experiment with NCI-H226 lung it was 95.2%; in the experiment on NCI-H322M lung it was 104%; with HOP-62 NSCLC it was 96.3%; with HOP-92 NSCLC it was 73.1%; with NCI-H522 lung it was 81%. The growth with A549/ATCC NSCLC was 106%; with 786-0 renal, 108%.

For the compound `CC(=[N-])N1CCC[C@@H](Nc2c3ccccc3nc3ccccc23)C1.[Cl][Pt].[NH-]CCC[NH-]`, the growth in the experiment on NCI-H23 lung is -2.65% (active); in the experiment on NCI-H226 lung it was -4.62% (active); in the experiment with NCI-H322M lung it was 44.9%; in the experiment on HOP-62 NSCLC it was 51.9%; in the experiment on HOP-92 NSCLC it was 28.7%; in the experiment with NCI-H522 lung, -18.5% (active). In the experiment with 786-0 renal, the growth is 53.5%.

`CN(C)S(=O)(=O)n1cnc([C@@H]2[C@@H]3C(=O)OC[C@@H]3C[C@]23N=CN(Cc2ccccc2)C3=O)c1`: the growth is 128% in the experiment on NCI-H23 lung; 110% with NCI-H226 lung; 110% in the experiment with NCI-H322M lung; 95.9% with HOP-62 NSCLC; 110% with HOP-92 NSCLC; 102% in the experiment on 786-0 renal. In the experiment on COLO 205 colon, the growth is 118%.

Take `O=c1oc2ccc(Cl)cc2cc1-c1cs/c(=N/N=C\c2ccc(Cl)cc2)n1/N=C/c1ccc(Cl)cc1`: the growth with NCI-H23 lung was 99.7%; with NCI-H226 lung it was 102%; in the experiment on NCI-H322M lung, 97.9%; in the experiment with HOP-62 NSCLC it was 109%; in the experiment with HOP-92 NSCLC it was 98%; with NCI-H522 lung it was 75.2%. Also, the growth is 89.3% in the experiment with A549/ATCC NSCLC, 97.9% in the experiment with 786-0 renal and 109% with COLO 205 colon.

Take `Nc1c(C(=O)c2ccc(Cl)s2)sc2nc3c(cc12)CCCC3`: the growth in the experiment with NCI-H23 lung was 91.5%; in the experiment on NCI-H226 lung it was 96.6%; in the experiment with NCI-H322M lung, 103%; with HOP-62 NSCLC, 97.3%; in the experiment with HOP-92 NSCLC it was 82.5%; in the experiment with A549/ATCC NSCLC, 100%. The figures for the growth in the experiment on 786-0 renal and in the experiment with COLO 205 colon were 106% and 110%, respectively.

Turning to `C=C(CNCCc1ccc(O)cc1)[C@@H]1CC[C@]2(COC3CCCCO3)CC[C@]3(C)[C@H](CC[C@@H]4[C@@]5(C)CCC(NCCO)C(C)(C)[C@@H]5CC[C@]43C)[C@@H]12` (some centres not stated), the growth in the experiment with NCI-H23 lung is -81% (active); in the experiment on NCI-H226 lung it was -54.2% (active); in the experiment on NCI-H322M lung it was -96.5% (active); with HOP-62 NSCLC, -89.2% (active); in the experiment with NCI-H522 lung, -77.3% (active); in the experiment with A549/ATCC NSCLC, -88.6% (active). Further, in the experiment with 786-0 renal, the growth was -90.2% (active).

For `COc1ccc(-c2nc3sccn3c2/C=C/C(=O)c2c[nH]c3ccccc23)cc1`, the growth is 73.2% in the experiment with NCI-H23 lung; 66.8% in the experiment on NCI-H226 lung; 63.6% in the experiment on NCI-H322M lung; 71.7% in the experiment on HOP-62 NSCLC; -5.53% (active) in the experiment with HOP-92 NSCLC; 55.6% with NCI-H522 lung. Moreover, the growth with A549/ATCC NSCLC was 54.1%; with 786-0 renal it was 78.8%; in the experiment with COLO 205 colon, 102%.

For `O[C@H]1CO[C@H]2[C@@H]1OC[C@@H]2Oc1ccc(Nc2ccnc(Nc3ccc(O[C@H]4CO[C@H]5[C@@H]4OC[C@@H]5O)c(Cl)c3)n2)cc1Cl`, the growth is -1.73% (active) in the experiment on NCI-H23 lung; 4.09% (active) in the experiment on NCI-H226 lung; -4.12% (active) in the experiment on NCI-H322M lung; -28.9% (active) with HOP-62 NSCLC; -20% (active) with HOP-92 NSCLC; -4.53% (active) with NCI-H522 lung. Besides, the figures for the growth in the experiment on A549/ATCC NSCLC, in the experiment with 786-0 renal and in the experiment on COLO 205 colon were 21.7%, 24.7% and 12%, respectively.
